Records with an inconclusive call do not appear. Activity calls are given as the source filed them. The calls were made as follows: active = hit-call score of the fitted dose curve at least 0.9, where 1 is the maximum; inconclusive = response in the unintended direction; inactive = score below 0.9.
Legend:
[1] = TOX21_p53_BLA_p5_viability: Viability Assessment in the Tox21 HCT-116 p53 Agonism Beta-lactamase Assay, Phase 5 (AID 2283600)
How it was run: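 Decreased CellTiter-Glo luminescence denotes lost viability. Exposure: 16 h at 37C, 5% CO2, with compounds from DMSO stocks diluted 217-fold in wells of 4000 cells.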

[2] = biological target: Cellular tumor antigen p53 (Homo sapiens) (UniProt P04637); assay: TOX21_p53_BLA_p4_ratio: Tox21 HCT-116 p53 Agonism Beta-lactamase Assay, Ratio, Phase 4 (AID 2283601)
Sequence of Cellular tumor antigen p53 (Homo sapiens) (P04637 whole entry, looked up): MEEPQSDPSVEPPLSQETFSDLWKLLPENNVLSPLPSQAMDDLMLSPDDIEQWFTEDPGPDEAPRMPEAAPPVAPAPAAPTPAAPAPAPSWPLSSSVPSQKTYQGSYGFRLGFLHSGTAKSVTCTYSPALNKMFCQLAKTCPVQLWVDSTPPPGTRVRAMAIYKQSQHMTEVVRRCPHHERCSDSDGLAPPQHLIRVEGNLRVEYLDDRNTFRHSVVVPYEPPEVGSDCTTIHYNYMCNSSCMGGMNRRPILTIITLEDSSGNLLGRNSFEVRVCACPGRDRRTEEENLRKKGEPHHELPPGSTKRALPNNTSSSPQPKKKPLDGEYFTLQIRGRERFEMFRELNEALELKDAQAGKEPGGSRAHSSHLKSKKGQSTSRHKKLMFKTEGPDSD
How it was run: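 HCT-116 p53 beta-lactamase reporter cells (4000/well) preincubated 5 h, then compound (217-fold dilution of DMSO stock) for 16 h at 37C. CCF4-AM substrate added 2 h at room temperature; 460/530 nm emission ratio fitted upward versus DMSO.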

SMILES	outcome [1]	outcome [2]
CN(C)CCCNCCCN(C)C	inactive	inactive
NCCN1CCNCC1	inactive	inactive
c1ccc(OCCOc2ccccc2)cc1	inactive	inactive
CC/C=C\CCCCO	inactive	inactive
CCCCOCCOC(=O)c1ccccc1C(=O)OCCOCCCC		inactive
CCCCCC1CCC(=O)O1 (stereo not given)		inactive
CCCCOC(=O)C(C)OC(=O)CCC (stereo not given)		inactive
CC1(C)CC(=O)CC(C)(C)N1		inactive
CC(C)=CCCC(C)=CC(=O)O		inactive
CC1=CCC(=C(C)C)CC1		inactive
CC1=CCC(C(C)(C)O)CC1 (stereo not given)	inactive	inactive
CCCCCCCCCCCCOCCOS(=O)(=O)O	inactive	inactive
CCCCCCC(O)CCOC(C)=O (stereo not given)		inactive
O=C(O)C1=NN(c2ccc(S(=O)(=O)O)cc2)C(=O)C1	inactive	inactive
C=CCS(=O)(=O)O		inactive
CCCCCCCCCCCCS		inactive
CCCO[Si](OCCC)(OCCC)OCCC	inactive	inactive
NC(N)=NC(N)=NCCc1ccccc1	inactive	inactive
CC(C)(O)CCc1ccccc1		inactive
CCCCN(CCCC)CCCCCCN(CCCC)CCCC		inactive
CCC(=O)OC(C)(C)C1CC=C(C)CC1 (stereo not given)		inactive

Reference: PubChem BioAssay (EPA / NIEHS)
